Assay [1] addresses DNA repair nuclease/redox regulator APEX1 (Homo sapiens) (UniProt P27695). Description: qHTS FP-Based Assay for Inhibitors of the Human Apurinic/apyrimidinic Endonuclease 1 (APE1) (AID 2573). Further: on the % scale 0 is the no-effect control and ±100 the full control effect. For orientation: In qHTS, concentration-response curves come from the screen itself.
Assay [2] concerns the target DNA polymerase iota (Homo sapiens) (UniProt Q9UNA4). Description: qHTS for Inhibitors of Polymerase Iota: Confirmatory Assay for Cherry-picked Compounds (AID 720496). Further: potency means the concentration at half of the fitted maximal effect. The conditions noted are these: Pol iota primer extension, TAMRA/BHQ fluorescence. The gist of the method:
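Kinetic fluorescence, 0 → 10 min, ex 525/em 598 nm. Pol iota 10 nM, 15 min RT preincubation with compound, then 50 nM (final) TAMRA/BHQ-2 primer-template substrate.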

For assay [3], the target named is Bifunctional 3'-5' exonuclease/ATP-dependent helicase WRN (Homo sapiens) (UniProt Q14191). The assay can be described thus: qHTS for Inhibitors of WRN Helicase: Confirmatory Assay for Cherry-picked Compounds. (AID 720497). Further: potency means the concentration at half of the fitted maximal effect; nearly all actives have a fitted effect of over 65% in size. The conditions noted are these: WRN helicase DNA unwinding, fluorescence kinetic. The gist of the method: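 Confirmatory retest of cherry-picked hits in 1536-well format. Enzyme (20 nM final) sat with compound for 15 min at room temperature before forked duplex substrate (100 nM) and ATP (2 mM) were added, and unwinding was followed kinetically by red fluorescence.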

Assay [4] in a line: qHTS for Inhibitors of WRN Helicase: Thiazole Orange DNA Binding Counterscreen (AID 720499).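 Further: drop in dye fluorescence marks compound binding to DNA; on the % scale 0 is the no-effect control and ±100 the full control effect; nearly all actives have a fitted effect of over 60% in size.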 The method, boiled down: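 Fluorescent ThO–DNA complex (100 nM dye, 50 nM unlabeled DNA) exposed to test compounds for 15 min at room temperature; emission at 530 nm after 480 nm excitation reports dye displacement.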
Assay [5] addresses DNA polymerase eta (Homo sapiens) (UniProt Q9Y253). The assay can be described thus: qHTS for Inhibitors of Polymerase Eta: Confirmatory Assay for Cherry-picked Compounds (AID 720502). Further: potency means the concentration at half of the fitted maximal effect. The conditions noted are these: Pol eta primer extension, TAMRA/BHQ fluorescence, 10 min. The gist of the method:
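Pol eta 10 nM; substrate 50 nM final (unlabeled primer, TAMRA reporter, BHQ-2 template); preincub. 15 min RT; reads t=0 and t=10 min at ex525/em598.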

Assay [6] addresses RecQ-like DNA helicase BLM (Homo sapiens) (UniProt P54132). The assay can be described thus: qHTS for Inhibitors of WRN Helicase: BLM Helicase Counterscreen for WRN Inhibitors (AID 720503). Further: potency means the concentration at half of the fitted maximal effect; nearly all actives have a fitted effect of over 60% in size. The conditions noted are these: Recombinant BLM helicase DNA unwinding, red fluorescence. The method, boiled down: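 BLM (1 nM) was preincubated with compounds for 15 min at room temperature in Tris-HCl pH 8.0, 50 mM NaCl, 2 mM MgCl2 buffer. Unwinding started with 100 nM DNA and 2 mM ATP (final); red fluorescence was read twice, 15 min apart.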

For assay [7], the target named is Tyrosyl-DNA phosphodiesterase 1 (Homo sapiens) (UniProt Q9NUW8). Description: Confirmation Assay for Inhibitors of Tyrosyl-DNA Phosphodiesterase (TDP1) (AID 489007). Further: potency means the concentration at half of the fitted maximal effect; nearly all actives have a fitted effect of over 40% in size. The conditions noted are these: recombinant human TDP1 enzymatic activity, dose-response. The gist of the method:
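Loss of AlphaScreen signal reports Tdp1 cleavage of a dual-labelled DNA substrate. Conditions: 1 nM E. coli-derived enzyme, 15 nM substrate, 15 min compound preincubation, 5 min reaction, 10 min bead incubation, all at room temperature.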

The nature of assay [8]: qHTS screen for small molecules that inhibit ELG1-dependent DNA repair: Hit Confirmation in Cell-Based Luciferin Assay (AID 624247). Further: on the % scale 0 is the no-effect control and ±100 the full control effect. The method, boiled down: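 Order of addition is substrate reagent → compound (or DMSO) → luciferase, with luminescence as readout.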
Assay [9] has as its target ATPase family AAA domain-containing protein 5 (Homo sapiens) (UniProt Q96QE3). The assay can be described thus: HTS assay for small molecules that inhibit ELG1-dependent DNA repair in human embryonic kidney (HEK293T) cells expressing luciferase-tagged ELG1: Hit Confirmation (AID 624248). Further: potency means the concentration at half of the fitted maximal effect; nearly all actives have a fitted effect of over 55% in size. The conditions noted are these: HEK293T ELG1-luciferase levels, luminescence; cells co-treated with 5-fluorouridine. The method, boiled down:
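HEK293T cells expressing luciferase-tagged ELG1 treated with 5-fluorouridine plus compound for 16 h at 37 C; luciferase activity then measured with ONE-Glo after 30 min at room temperature.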

For assay [10] the target is unchanged. Description: qHTS screen for small molecules that inhibit ELG1-dependent DNA repair in human embryonic kidney (HEK293T) cells expressing luciferase-tagged ELG1: Hit Confirmation using MMS Stimulated ELG1 (AID 624249). Further: potency means the concentration at half of the fitted maximal effect; nearly all actives have a fitted effect of over 60% in size. The conditions noted are these: HEK293T luciferase-tagged ELG1 level. The gist of the method:
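Hit confirmation in an ELG1-luc HEK293T line: about five hours after plating, wells got compound plus MMS at a final 10 µM. A 16 h incubation preceded Amplight-based luciferase measurement.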

Assay [11] is described as follows: qHTS screen for small molecules that inhibit ELG1-dependent DNA repair: Hit Confirmation with MMS Viability (AID 624251).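 Further: potency means the concentration at half of the fitted maximal effect; viability read 16 h after compound addition; nearly all actives have a fitted effect of over 60% in size.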 The conditions noted are these: Cell viability with MMS. The gist of the method: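 HEK293T ELG1-luc, 2,000 cells/well; cpd pin-transferred ~5 h post-seeding; MMS 10 µM final; 16 h; CellTiter-Glo viability.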
Assay [12] addresses Luciferin 4-monooxygenase (Photinus pyralis) (UniProt P08659). The assay can be described thus: qHTS screen for small molecules that inhibit ELG1-dependent DNA repair: Hit Confirmation in Biochemical Luciferin Assay (AID 624253). Further: on the % scale 0 is the no-effect control and ±100 the full control effect. The gist of the method: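 Cell-free hit confirmation using firefly luciferase; light output measured by CCD imaging.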
The target in assay [13] is Tumor susceptibility gene 101 protein (Homo sapiens) (UniProt Q99816). The assay can be described thus: qHTS Assay for Iinhibitors of HIV-1 Budding by Blocking the Interaction of PTAP/TSG101: Hit Validation (AID 651600). Further: on the % scale 0 is the no-effect control and ±100 the full control effect; nearly all actives have a fitted effect of over 70% in size. The gist of the method: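 Compounds are added to the Tsg101 binding domain (10 uM final) in pH 7.5 HEPES buffer. FITC-PTAP peptide follows at 50 nM final. After 20 min at r.t., polarized FITC emission is measured.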
Tumor susceptibility gene 101 protein (Homo sapiens), sequence (Q99816 whole entry, looked up, the tested form may be a part): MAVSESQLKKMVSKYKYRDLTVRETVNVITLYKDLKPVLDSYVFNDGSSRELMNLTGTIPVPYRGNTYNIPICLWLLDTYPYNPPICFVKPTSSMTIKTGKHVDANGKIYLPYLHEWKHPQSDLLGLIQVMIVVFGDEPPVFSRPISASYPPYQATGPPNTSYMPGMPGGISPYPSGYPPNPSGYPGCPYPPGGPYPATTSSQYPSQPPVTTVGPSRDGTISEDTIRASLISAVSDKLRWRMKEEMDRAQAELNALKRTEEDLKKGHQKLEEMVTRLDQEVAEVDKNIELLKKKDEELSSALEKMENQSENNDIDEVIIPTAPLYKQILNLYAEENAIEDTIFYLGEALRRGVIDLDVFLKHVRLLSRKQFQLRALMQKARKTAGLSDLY

A short description of assay [14]: AP1 Signaling Pathway (AID 357; active means well fitted curve in either direction with a large enough effect, not every such curve was filed as active;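 further: ME-180 reporter cells stimulated with EGF at its EC50 level; on the % scale 0 is the no-effect control and ±100 the full control effect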). The settings on record: ME-180 AP-1-bla reporter, EGF-induced, beta-lactamase ratio, 5 h. The method, boiled down:
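A ratiometric CCF4 readout (405 nm excitation; 460 and 530 nm emission) quantified AP-1-driven beta-lactamase in ME-180 cells after 5 h with compound and EC50 EGF; AC50 values were derived for activators and inhibitors.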

The nature of assay [15]: Stat Signaling Pathway (AID 446; active means well fitted curve in either direction with a large enough effect, not every such curve was filed as active). The settings on record: ME-180 (cervical carcinoma) SIE beta-lactamase reporter, IL-6 stimulated, 5 h. The gist of the method: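 Compound effects on IL-6-induced STAT reporter activity were measured in ME-180 cells. After overnight culture, cells were co-treated with 40 pM IL-6 for 5 hrs before beta-lactamase substrate loading at room temperature.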
For assay [16], the target named is Cytochrome P450 2C9 (Homo sapiens) (UniProt P11712). The assay can be described thus: qHTS Assay for Inhibitors and Substrates of Cytochrome P450 2C9 (AID 883). The gist of the method:
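Signal: luciferase luminescence reporting luciferin produced by CYP2C9. Conditions: 10nM enzyme, Luciferin-H 100uM at KM, 25mM KPO4, 37C, 60 min NADPH-driven reaction. Reference: 57uM sulphaphenazole as 100% inhibition.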

The target in assay [17] is Cytochrome P450 2D6 (Homo sapiens) (UniProt P10635). Description: qHTS Assay for Inhibitors and Substrates of Cytochrome P450 2D6 (AID 891). The method, boiled down:
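Luminescent read-out of luciferin formed by 5 nM human CYP2D6 demethylating 30 uM Luciferin-ME EGE (Km level) over 60 min at room temperature after NADPH regeneration addition. Data normalized to full inhibition by 1.43 uM quinidine.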

Assay [18] concerns the target Cytochrome P450 2C19 (Homo sapiens) (UniProt P33261). The assay can be described thus: qHTS Assay for Inhibitors and Substrates of Cytochrome P450 2C19 (AID 899). The method, boiled down:
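Signal comes from luciferase acting on luciferin released by CYP2C19-mediated hydroxylation of Luciferin-H EGE, 10uM (KM). Assay mix: 5nM enzyme, 50mM KPO4; 60 min at 37C with NADPH regeneration. Data normalized against 57uM ketoconazole.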

Assay [19] in a line: NFAT Signaling Pathway (AID 444; active means well fitted curve in either direction with a large enough effect, not every such curve was filed as active). The settings on record: Jurkat NFAT-bla M1, carbachol, beta-lactamase ratio, 5 h. The gist of the method: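 Jurkat cells with NFAT-driven β-lactamase reporter and co-expressed M1 receptor, stimulated with carbachol (final 1 uM, ~EC50), compound titration, 5 h at 37 °C. CCF4 loaded 1 h at RT; 460/530 nm ratio gave %activity and AC50.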
Assay [20] has as its target Guanine nucleotide-binding protein G(i) subunit alpha-1 (Homo sapiens) (UniProt P63096). The assay can be described thus: qHTS Assay for Inhibitors of RGS12 GoLoco Motif Activity (Green Fluorophore) (AID 879).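 Further: 0% = labeled peptide with Gαi1 and full inhibition = labeled peptide alone without protein; negative values mean loss of peptide binding seen as reduced polarization.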 The method, boiled down: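 A drop in FITC polarization marked displacement of the FITC-tagged RGS12 GoLoco peptide (10 nM) from Gαi1 (50 nM). Compounds were incubated 10 min at room temperature in Tris pH 7.5 buffer containing 150 mM NaCl, 0.1 mM GDP and 0.05% NP40; unlabeled peptide titration served as control.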

The nature of assay [21]: qHTS Assay for Identification of Small Molecule Antagonists for NFkB Signaling Pathway (AID 895; active means well fitted inhibition curve with a large enough effect in the signal ratio, with a control signal flat, not every such curve was filed as active; the % refers to the signal ratio; further: on the % scale 0 is the no-effect control and ±100 the full control effect). The method, boiled down:
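ME-180 NFkB-bla cells (beta-lactamase under NFkB response element), plated overnight, treated with compound then 10 pM TNF alpha (about EC50) for 5 hrs at 37 C. LiveBLAzer FRET read at 460/530 nm emission, 405 nm excitation.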

The nature of assay [22]: qHTS Assay for Identification of Small Molecule Agonists for Thrombopoietin (TPO) Signaling Pathway (AID 917). Further: on the % scale 0 is the no-effect control and ±100 the full control effect. The method, boiled down:
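Cell-based luciferase reporter screen. Mouse Ba/F3 line stably expressing human TPO receptor; IL-3 removed overnight before plating. Co-treatment with compound and EC50 TPO (26 pM), 24 hrs at 37 C, then luminescence.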

For assay [23], the target named is Pyruvate kinase PKM (Homo sapiens) (UniProt P14618). The assay can be described thus: qHTS Assay for Activators of Human Muscle Pyruvate Kinase (AID 954; active means well fitted curve in the direction sought with a large enough effect, not every such curve was filed as active;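 further: 0% = uninhibited enzyme and -100% = no enzyme or full thiadiazolimine inhibition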). The method, boiled down:
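A coupled luminescent readout tracked ATP made from ADP by purified PKM2. Final conditions included 0.1 nM enzyme, PEP and ADP at 0.5 and 0.1 mM, pH 7.2 imidazole buffer with BSA, and a one-hour room-temperature reaction.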

Assay [24] addresses Alpha-galactosidase A (Homo sapiens) (UniProt P06280). The assay can be described thus: Counterscreen for Glucocerebrosidase Inhibitors: qHTS Assay for Human alpha-Galactosidase at pH 4.5 (AID 992). Further: 0% is about no effect. The method, boiled down:
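Citrate buffer pH 4.5, Tween-20 0.005%. Enzyme 2 nM, substrate 80 uM, 20 min RT. Stop pH 10. Fluorescence Ex 365/Em 440. AC50 by Hill fit.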

In assay [25] the target is alpha-glucosidase (Oryza sativa, rice) (UniProt Q653V4). Description: Counterscreen for Glucocerebrosidase Inhibitors: qHTS Assay for Rice alpha-Glucosidase at pH 5.0 (AID 997).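 Further: 0% = full activity with enzyme and -100% = basal without enzyme.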 The gist of the method: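 Endpoint fluorogenic assay at pH 5.0: compounds (0.7 nM to 77 uM) titrated against 4 nM rice enzyme and 400 uM 4-MU-alpha-glucoside for 20 min at room temperature; NaOH/glycine stop, read ex 365/em 440 nm, Hill-fitted AC50.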
(A counterscreen serves to expose hits that act by an unwanted route or on another target.)

Unmarked numbers belong to inactive results. Inconclusive results are not listed. The list shows a part of the results. Calls of active or inactive are those of the source. Unless noted, the call rests on the fitted dose curve; in most records, active means well fitted curve in the direction sought with a large enough effect; inconclusive means small, poorly fitted or top-dose-only effect, or another doubt; inactive means no such curve, though single readings can be large; an effect the other way counts as inactive or inconclusive.

Cytochrome P450 2C19 (Homo sapiens), sequence (P33261 whole entry, looked up): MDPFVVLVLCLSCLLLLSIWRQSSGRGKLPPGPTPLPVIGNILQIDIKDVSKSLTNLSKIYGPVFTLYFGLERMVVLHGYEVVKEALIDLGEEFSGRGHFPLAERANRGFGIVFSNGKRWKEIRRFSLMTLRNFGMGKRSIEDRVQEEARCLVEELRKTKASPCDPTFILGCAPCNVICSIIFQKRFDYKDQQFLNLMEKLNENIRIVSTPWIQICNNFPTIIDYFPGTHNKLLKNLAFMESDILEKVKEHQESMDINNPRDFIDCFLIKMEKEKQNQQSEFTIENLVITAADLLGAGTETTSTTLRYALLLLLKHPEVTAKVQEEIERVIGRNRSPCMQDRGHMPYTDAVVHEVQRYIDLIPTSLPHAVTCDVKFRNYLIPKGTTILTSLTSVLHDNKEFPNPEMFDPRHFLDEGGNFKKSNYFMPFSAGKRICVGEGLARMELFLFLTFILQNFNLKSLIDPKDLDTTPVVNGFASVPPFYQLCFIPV
DNA repair nuclease/redox regulator APEX1 (Homo sapiens), sequence (P27695 whole entry, looked up): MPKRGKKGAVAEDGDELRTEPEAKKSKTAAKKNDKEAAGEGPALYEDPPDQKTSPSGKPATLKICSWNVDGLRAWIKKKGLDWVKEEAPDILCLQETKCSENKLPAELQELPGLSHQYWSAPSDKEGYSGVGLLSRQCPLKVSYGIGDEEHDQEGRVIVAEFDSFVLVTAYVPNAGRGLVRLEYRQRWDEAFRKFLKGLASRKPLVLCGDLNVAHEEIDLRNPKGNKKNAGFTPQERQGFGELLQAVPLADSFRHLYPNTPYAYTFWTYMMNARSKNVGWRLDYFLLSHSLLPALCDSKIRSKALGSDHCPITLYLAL
ATPase family AAA domain-containing protein 5 (Homo sapiens), sequence (Q96QE3 whole entry, looked up, the tested form may be a part): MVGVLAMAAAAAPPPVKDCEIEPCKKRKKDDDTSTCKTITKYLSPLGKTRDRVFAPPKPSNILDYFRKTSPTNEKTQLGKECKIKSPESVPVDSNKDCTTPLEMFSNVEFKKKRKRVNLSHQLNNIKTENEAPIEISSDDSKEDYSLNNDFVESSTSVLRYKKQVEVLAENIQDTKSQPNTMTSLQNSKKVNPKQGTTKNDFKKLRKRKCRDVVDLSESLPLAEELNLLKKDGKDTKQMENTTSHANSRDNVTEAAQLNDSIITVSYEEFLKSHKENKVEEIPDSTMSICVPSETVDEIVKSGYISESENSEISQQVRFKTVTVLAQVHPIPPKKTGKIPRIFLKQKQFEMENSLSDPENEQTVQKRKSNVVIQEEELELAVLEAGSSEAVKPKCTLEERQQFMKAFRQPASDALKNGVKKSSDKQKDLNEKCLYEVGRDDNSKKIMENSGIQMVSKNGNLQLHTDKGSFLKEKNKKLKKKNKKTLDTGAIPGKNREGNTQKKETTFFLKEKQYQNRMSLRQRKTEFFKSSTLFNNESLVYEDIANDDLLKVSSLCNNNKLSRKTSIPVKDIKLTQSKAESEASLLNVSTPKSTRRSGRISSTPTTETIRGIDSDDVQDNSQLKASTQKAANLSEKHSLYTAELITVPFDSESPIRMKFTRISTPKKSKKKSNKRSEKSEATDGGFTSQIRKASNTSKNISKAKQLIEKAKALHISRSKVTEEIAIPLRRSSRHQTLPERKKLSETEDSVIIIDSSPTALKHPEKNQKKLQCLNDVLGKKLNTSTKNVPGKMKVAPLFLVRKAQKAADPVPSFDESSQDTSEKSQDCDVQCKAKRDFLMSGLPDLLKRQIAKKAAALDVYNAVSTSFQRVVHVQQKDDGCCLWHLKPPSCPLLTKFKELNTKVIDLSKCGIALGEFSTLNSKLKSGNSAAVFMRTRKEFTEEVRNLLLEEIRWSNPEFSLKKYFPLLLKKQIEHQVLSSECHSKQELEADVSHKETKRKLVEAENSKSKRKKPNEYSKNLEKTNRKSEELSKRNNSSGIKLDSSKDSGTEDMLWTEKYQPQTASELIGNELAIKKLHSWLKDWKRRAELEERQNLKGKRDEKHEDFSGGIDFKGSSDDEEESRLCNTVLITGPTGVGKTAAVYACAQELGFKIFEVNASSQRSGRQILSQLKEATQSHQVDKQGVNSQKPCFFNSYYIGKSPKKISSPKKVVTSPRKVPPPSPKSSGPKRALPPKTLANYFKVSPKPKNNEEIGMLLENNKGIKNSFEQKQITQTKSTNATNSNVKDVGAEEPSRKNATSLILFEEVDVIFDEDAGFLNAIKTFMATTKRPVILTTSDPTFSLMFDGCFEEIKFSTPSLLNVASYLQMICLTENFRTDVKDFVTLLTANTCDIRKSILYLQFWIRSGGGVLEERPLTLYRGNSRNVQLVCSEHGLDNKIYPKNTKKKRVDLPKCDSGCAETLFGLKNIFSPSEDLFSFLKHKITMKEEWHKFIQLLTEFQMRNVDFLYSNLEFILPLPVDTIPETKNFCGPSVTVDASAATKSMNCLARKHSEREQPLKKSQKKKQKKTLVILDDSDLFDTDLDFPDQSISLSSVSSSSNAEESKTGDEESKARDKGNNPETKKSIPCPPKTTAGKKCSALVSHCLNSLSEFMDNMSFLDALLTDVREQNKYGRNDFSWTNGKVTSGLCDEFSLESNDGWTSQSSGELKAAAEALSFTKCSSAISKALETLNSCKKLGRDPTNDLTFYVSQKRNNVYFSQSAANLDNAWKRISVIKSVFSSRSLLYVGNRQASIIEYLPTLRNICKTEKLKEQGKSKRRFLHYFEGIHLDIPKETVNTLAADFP
Cytochrome P450 2D6 (Homo sapiens), sequence (P10635 whole entry, looked up): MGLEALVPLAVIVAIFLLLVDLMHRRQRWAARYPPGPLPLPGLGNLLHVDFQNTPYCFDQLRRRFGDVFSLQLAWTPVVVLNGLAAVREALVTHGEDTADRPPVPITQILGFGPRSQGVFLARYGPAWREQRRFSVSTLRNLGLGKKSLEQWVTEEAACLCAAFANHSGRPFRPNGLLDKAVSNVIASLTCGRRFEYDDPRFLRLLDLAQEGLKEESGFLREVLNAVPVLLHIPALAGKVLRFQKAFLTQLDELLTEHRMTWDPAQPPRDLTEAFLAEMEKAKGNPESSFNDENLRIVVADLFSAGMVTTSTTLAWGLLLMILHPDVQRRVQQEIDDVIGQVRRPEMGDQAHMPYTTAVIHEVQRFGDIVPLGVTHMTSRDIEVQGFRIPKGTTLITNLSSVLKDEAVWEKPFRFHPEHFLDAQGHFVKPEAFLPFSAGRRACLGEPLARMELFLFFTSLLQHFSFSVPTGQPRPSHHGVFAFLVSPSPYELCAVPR
Cytochrome P450 2C9 (Homo sapiens), sequence (P11712 whole entry, looked up): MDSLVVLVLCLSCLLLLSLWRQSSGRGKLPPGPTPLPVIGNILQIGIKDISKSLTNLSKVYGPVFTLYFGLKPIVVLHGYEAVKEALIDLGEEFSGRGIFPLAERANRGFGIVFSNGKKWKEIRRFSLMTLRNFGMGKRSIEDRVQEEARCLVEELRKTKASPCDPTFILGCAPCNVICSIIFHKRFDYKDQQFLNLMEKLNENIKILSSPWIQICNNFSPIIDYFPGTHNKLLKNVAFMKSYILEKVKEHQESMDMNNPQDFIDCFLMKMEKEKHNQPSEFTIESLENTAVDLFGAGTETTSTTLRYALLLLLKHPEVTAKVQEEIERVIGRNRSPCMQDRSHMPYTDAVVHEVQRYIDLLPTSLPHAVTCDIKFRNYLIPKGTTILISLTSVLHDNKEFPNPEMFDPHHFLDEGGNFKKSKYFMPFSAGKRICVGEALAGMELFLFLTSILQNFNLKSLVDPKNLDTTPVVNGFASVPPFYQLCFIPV
DNA polymerase iota (Homo sapiens), sequence (Q9UNA4 whole entry, looked up): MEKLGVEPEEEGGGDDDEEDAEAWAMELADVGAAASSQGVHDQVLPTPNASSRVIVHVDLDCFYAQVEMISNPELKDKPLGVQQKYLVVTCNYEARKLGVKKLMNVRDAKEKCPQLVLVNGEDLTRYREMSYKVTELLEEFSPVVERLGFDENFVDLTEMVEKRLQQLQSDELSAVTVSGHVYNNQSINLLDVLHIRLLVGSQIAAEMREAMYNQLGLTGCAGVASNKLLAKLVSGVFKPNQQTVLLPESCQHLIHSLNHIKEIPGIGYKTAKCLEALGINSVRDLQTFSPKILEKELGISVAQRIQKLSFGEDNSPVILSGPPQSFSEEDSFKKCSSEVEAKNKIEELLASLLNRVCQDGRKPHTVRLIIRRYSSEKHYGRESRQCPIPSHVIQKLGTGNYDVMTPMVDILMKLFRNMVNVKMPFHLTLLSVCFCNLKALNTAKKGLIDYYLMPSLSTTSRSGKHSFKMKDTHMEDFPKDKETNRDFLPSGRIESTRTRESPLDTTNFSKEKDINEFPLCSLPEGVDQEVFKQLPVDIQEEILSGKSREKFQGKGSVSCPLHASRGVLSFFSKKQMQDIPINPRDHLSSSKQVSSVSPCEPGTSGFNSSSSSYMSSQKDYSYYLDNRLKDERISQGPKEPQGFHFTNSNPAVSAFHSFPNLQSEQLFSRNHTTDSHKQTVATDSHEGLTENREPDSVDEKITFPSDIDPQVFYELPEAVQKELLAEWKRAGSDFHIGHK

Regarding `N#Cc1ccccc1CN1C(=O)S/C(=C/c2cccn2-c2cccc(C(=O)O)c2)C1=O`, in assay [1], the Potency entry is “inactive”. In addition, the Potency is 67 µM (active) in [2], 21.5 µM (active) in assay [3], 60.1 µM (active) in [5] and 17.1 µM (active) in [6]. Further, the outcome in assay [4] was inactive.
For `CC(C)(C)C(=O)OCc1nc(-c2ccc(O)c(O)c2)cs1`, the Potency result in assay [1] is “inactive”.
Consider `O=C(NCc1ccccn1)c1ccc2nc(-c3ccco3)c(-c3ccco3)nc2c1`, for which the Potency in assay [7] is 10 µM (active).
Regarding `Cc1nnc(N/N=C/c2ccccn2)[nH]c1=O`, the molecule was called inactive in [8] and in assay [12]. Besides, the Potency in assay [9] is 2.23 µM (active); in assay [10], 2.5 µM (active); in [11] it was 7.06 µM (active).
For the molecule `Oc1ccc2ccccc2c1N=Nc1nccs1`, the outcome in [13] was inactive.
As to `COc1ccc2cc1Oc1ccc(cc1)C[C@H]1c3cc(c(OC)cc3CCN1C)Oc1c(OC)c(OC)cc3c1[C@@H](C2)N(C)CC3`, the activity change, negative = inhibition is -3.56% in assay [14] (at 7.69 µM (top of the series)) and -5.15% in assay [14] (at 17.2 µM (top of the series)). Moreover, the activity, negative = inhibition in [15] (at 7.69 µM (top of the series)) was -1.58%; in [15] (at 17.2 µM (top of the series)), -5.25%. Besides, the Potency result in assay [16], in assay [17] and in assay [18] was “inactive” in each case.
Take `Cc1cn([C@H]2C[C@H](N=[N+]=[N-])[C@H](CO)O2)c(=O)[nH]c1=O`: the activity change, negative = inhibition in assay [14] (at 7.69 µM (top of the series)) was 11.1%; in [14] (at 38 µM (top of the series)), 1.21%; in assay [19] (at 7.69 µM (top of the series)), 5.39%; in assay [19] (at 38 µM (top of the series)) it was -4.43%. Also, the activity, negative = inhibition in assay [15] (at 7.69 µM (top of the series)) is -1.74%; in [15] (at 38 µM (top of the series)), 22.1%. The result in assay [20], in assay [22], in [23] and in assay [24] was inactive. Further, the Potency entry in assay [21] and in assay [25] was “inactive” in each case.

Values taken from PubChem BioAssay (NCATS).
